This is a sample that favours compounds with a hit; in the whole collection about 2.6% have one here.
TWEAK Fn14 block: inhibitors of TWEAK-Fn14 signaling, primary screen, luciferase reporter cells, uHTS. hit rate 2% among 360,000. inhibition, % at 10 µM. TWEAK-stimulated Fn14 reporter cells, luciferase luminescence, 8 h. AID 1159606, 2016; in the data active = inhibition above about 50%
EBV LMP1 NFkB: EBV LMP1-driven NF-kappaB luciferase reporter inhibitors, primary screen, cell-based, luminescence, single point; LMP1-induced NF-kappaB luciferase reporter cells; inhibition, % at 12.5 µM; hit rate 0.69% among 350,000; in the data active = inhibition above about 41%;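 note: 0% = neutral control wells and 100% = reference inhibitor control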
EWS-Fli block: EWS/Fli-driven NR0B1 reporter inhibitors, primary screen, A673 cells, NR0B1 luciferase, luminescence, MLPCN library; viability-normalised; inhibition, % at 12.6 µM; hit rate 0.67% among 350,000;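 active = mean inhibition of at least 50% after viability correction, with every replicate also passing that limit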;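 note: firefly luciferase signal divided by Alamar Blue viability fluorescence both relative to DMSO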
LGR2 inh: inhibitors of bursicon-induced LGR2 CRE-luciferase signal, primary screen, cell-based, HEK293, CRE-luciferase reporter, bursicon stimulation | Drosophila bursicon receptor LGR2 (rickets) | bursicon-stimulated, 4 h | inhibition, % at 9.99 µM | hit rate 0.35% among 380,000;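 active = drop in luminescence signal, shown as inhibition above about 50% in the replicate tests, limit read from the data, passing the limit was not always enough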;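 note: agonist challenge used bursicon conditioned medium at about half maximal strength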
TROY NFkB inh: inhibitors of TROY-driven NF-kB signaling, primary screen, Q293 LMP1-TROYcd cells, NF-kB luciferase, uHTS | AID 1347056, 2019 | inhibition, % at 10 µM | hit rate 0.98% among 360,000 | Q293 LMP1-TROYcd NF-kB luciferase reporter, 4 h;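 active = compounds whose plate-normalised and pattern-corrected inhibition of the luciferase reporter signal at the single screening dose is 50% or more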
* hit, by the source's call; ? = inconclusive; . = no result shown.

SMILES	TWEAK Fn14 block	EBV LMP1 NFkB	EWS-Fli block	LGR2 inh	TROY NFkB inh
O=C(Cc1nnc(NC(=O)c2ccccc2)s1)N/N=C/c1ccc(O)cc1	58*	2	3	-9	-4
O=C(NC(NC(=S)Nc1ccccc1)C(Cl)(Cl)Cl)c1cccc(Cl)c1 (configuration not stated)	75*	14	.	49	30
c1ccc2c(c1)CCCC2C1=NCCN1 (configuration not stated)	-9	79*	-3	.	3
CC1OC(Nc2cccc3ccccc23)C(O)C(O)C1O (configuration not stated)	92*	-1	.	.	28
Cc1noc(C)c1NC(=O)N[C@@H]1C=C[C@H](CC(=O)N2CCN(C)CC2)O[C@@H]1CO	.	.	-5	-5	.
O=C(Nc1ccc2c(c1)[C@H]1C[C@@H](CC(=O)N3CCc4ccccc4C3)O[C@H](CO)[C@H]1O2)NC1CCCC1	.	.	8	-16	.
Nc1ccccc1SC1CC(=O)N(c2ccccc2Cl)C1=O (configuration not stated)	14	47*	-10	6	-1
Nc1ccc2cc3[nH]c4cc(N)ccc4c3nc2c1	-32	62*	42	.	-37
CN1C(=O)c2cc(NC(=O)C3CC3)ccc2OC[C@@H]2O[C@@H](CC(=O)NCC3CCCCC3)CC[C@H]21	.	.	-4	18	.
CO[C@H]1CC[C@@H]2CCOc3c(C#N)cccc3C(=O)N(C)[C@H](C)C(=O)N(C)C[C@H]1O2	.	.	12	-11	.
Cc1noc(C)c1S(=O)(=O)N(C)C[C@@H]1Oc2ccc(NC(=O)c3ccncc3)cc2CC(=O)N([C@@H](C)CO)C[C@@H]1C	.	.	-4	4	.
Nc1ccccc1NC(=O)c1ccccc1	-28	44*	.	.	-39
COC(=O)C[C@@H]1CC[C@@H](NS(=O)(=O)c2ccc(OC)cc2)[C@H](CO)O1	.	.	-1	23	.
O=C(COc1ccc2ccc(=O)oc2c1)Nc1cccc(S(=O)(=O)N2CCCCC2)c1	53*	9	-2	33	41
CCCNC(=O)N(C)C[C@H]1Oc2ncc(-c3ccc(OC)cc3)cc2C(=O)N([C@H](C)CO)C[C@H]1C	.	.	-7	16	.
CC(C(=O)O/N=C(\N)c1ccccn1)c1ccc([N+](=O)[O-])cc1 (configuration not stated)	32	-1	-30	-15	44
C[C@H]1CN([C@@H](C)CO)S(=O)(=O)c2ccc(-c3ccc(F)cc3)cc2O[C@H]1CN(C)Cc1cccc(F)c1	.	.	-13	16	.
O=C1N[C@@H](c2ccccc2)COC(=O)[C@@H](Cc2ccc(F)cc2)CC/C=C/C[C@H]1CC(=O)N(CCO)Cc1ccccc1	42	8	-11	8	20
CCOc1ccc(NC(=S)Nc2ccc(Br)cc2Cl)cc1	18	4	9	-8	58*
CCOC(=O)c1cnn(-c2ccccc2)c1NC(=O)CN1CCOCC1	-9	63*	2	3	-7
C[C@@H]1CN([C@@H](C)CO)C(=O)c2cc(C#CCN(C)C)cnc2O[C@H]1CN(C)S(=O)(=O)c1ccccc1	.	.	-15	6	.
O=C1/C(=C/c2ccncc2)SC(=S)N1Cc1ccccc1	46	43*	37	39	27
C[C@H](CO)N1C[C@H](C)[C@@H](CN(C)S(C)(=O)=O)OCCCC[C@H](C)Oc2ccc(NC(=O)Nc3ccc(F)cc3)cc2C1=O	.	.	-3	1	.
COc1cc2c(c(OC)c1OC)-c1ccc(SC)c(=O)cc1C(NC=O)CC2 (configuration not stated)	57*	3	62*	20	29
CC(=NNC(=S)N1CC2CCC(CC2)C1)c1ccccn1	-1	33	5	?	21
SMILES	TWEAK Fn14 block	EBV LMP1 NFkB	EWS-Fli block	LGR2 inh	TROY NFkB inh
S=C(Nc1ccccc1)Nc1ccc(OCc2ccc(Cl)cc2Cl)cc1	32	77*	.	.	81*
CC(=O)Nc1ccc2nc(NC(=O)COc3ccccc3C)sc2c1	-4	-1	-12	-26	20
C[C@@H]1CCCCO[C@@H](CN(C)C(=O)NC2CCCCC2)[C@@H](C)CN([C@@H](C)CO)C(=O)c2cc(NC(=O)Nc3ccc4c(c3)OCO4)ccc2O1	.	.	-12	13	.
COc1ccc(NC(=O)N(C)C[C@@H]2OCCCC[C@H](C)Oc3ccc(NC(=O)Nc4ccc(C(F)(F)F)cc4)cc3C(=O)N([C@@H](C)CO)C[C@@H]2C)cc1	.	.	-3	9	.
O=C(O)c1c2c(nc3ccccc13)/C(=C/c1ccc(O)cc1)CC2	77*	53*	20	71*	51*
Cc1nnc(NC(=O)c2nc(S(=O)(=O)Cc3ccccc3)ncc2Cl)s1	91*	25	58*	-29	-2

Screens (PubChem BioAssay)
